# Laboratory results as given in ChEMBL document CHEMBL3988442, “University of Dundee, Small-Polar-MMV Screening Library” (2021).
# The whole screen tested about 48,000 compounds, of which about 13,000 (27%) showed an effect of 50% or more. The list shows a part of the results.
# System: Wolbachia pipientis
# Test: Anti-Wolbachia Cell-Based Screen
# Assay type: functional
# Design: scale not given: in the data most compounds retested in dose-response had high values
# Conditions: 5 µM
row,SMILES,Percent Effect
1,CC(C)(NCC(=O)NC(=O)NC1CC1)c1ccc2c(c1)OCO2,94.42%
2,Clc1cnccc1N1CCCC2(CCCOC2)C1 (centres undefined),-10.01%
3,O=C(c1c2c(NCC3CC3)ncnc2n2ccccc12)N1CCOCC1,2.912%
4,O=C(O)C(F)(F)F.O=c1cc(CNS(=O)(=O)C2CC2)nc2n1CCCN(CC1CC1)C2,107%
5,NC(=O)CN1C(=O)CO[C@H]2CN(Cc3ccc(C(F)(F)F)cc3)C[C@H]21,-2.639%
6,CC(C)Nc1oc(-c2ccc(S(=O)(=O)N(C)C)o2)nc1C#N,118.4%
7,COCCN1C[C@@H](C(=O)O)[C@H](c2ccccc2C)C1,-9.465%
8,CCCN1CCCC2(CCN(S(=O)(=O)N3CCC(OC)CC3)C2)C1=O (centres undefined),-17.89%
9,CCc1nc(CN2CCOC(CN(CC)c3cccnn3)C2)cs1 (centres undefined),0.2652%
10,CC(C)COCC(NC(=O)c1cccnc1)c1ccco1 (centres undefined),-0.4808%
11,CN1CCN(C(=O)C2CCCN2c2ncnc3ccsc23)CC1 (centres undefined),-5.799%
12,Cc1noc(C)c1CNC(=O)N1CCCC(C)CC1 (centres undefined),-2.86%
13,CN(C)C(=O)c1c[nH]nc1C1CCN(S(=O)(=O)c2ccc(Cl)cc2)CC1,131.9%
14,Cc1ccccc1C1CCN(CCNC(=O)CS(C)(=O)=O)C1 (centres undefined),-1.802%
15,CN(CC(=O)N1CCCC1c1noc(C2CC2)n1)Cc1ccccc1 (centres undefined),125%
16,CO[C@@H]1CC[C@H]2[C@H]1OCCN2CCOCc1ccccc1.O=C(O)C(F)(F)F,11.38%
17,COC1CC2(CCN(Cc3nccn3C)CC2)C1.O=C(O)C(F)(F)F,5.077%
18,COc1cccc(CNC(C)c2ccc(-n3ccnc3)cc2)c1OC.Cl (centres undefined),1.707%
19,CS(=O)(=O)N1CCC2(CC1)CN(CCn1cccn1)C(=O)CO2,-11.65%
20,CN(Cc1ccco1)C1CCC12CCN(C(=O)c1ccco1)CC2.O=C(O)C(F)(F)F (centres undefined),-7.154%
21,CC1CCN(c2nccn3c(=O)[nH]nc23)CC1,109.7%
22,CN(C)C(=O)CN1C(=O)CCC12CCN(Cc1cccs1)CC2.O=C(O)C(F)(F)F,103.6%
23,O=C(NCC1CCOC1)c1csc(-c2ccco2)n1 (centres undefined),5.751%
24,CC(C)NC(=O)N1CC[C@@H](N(C)C)[C@@H]1Cc1ccccc1.O=C(O)C(F)(F)F,0.7735%
25,O=C(NCC(O)c1ccoc1)Nc1cccs1 (centres undefined),112.3%
26,Cc1ccc(CN2CCC3(CCCC(=O)N3)CC2)s1.O=C(O)C(F)(F)F,-45.29%
27,COc1ccccc1N1CCC(CNS(=O)(=O)c2cccc(C#N)c2)C1 (centres undefined),87.58%

row,SMILES,Percent Effect
1,Cc1cc(CN2CCN(C(C)c3nc(C4CC4)no3)CC2)no1 (centres undefined),2.927%
2,CC(C)N1CCCC(CCCc2ccccn2)(C(=O)O)C1 (centres undefined),-10.26%
3,COc1ccc(CN2C[C@@H](CN(C)CCO)[C@@H](CO)C2)cc1Cl,-12.8%
4,CN(Cc1ccc(F)cc1)C(=O)CN1CCOC(Cn2cccn2)C1 (centres undefined),121.8%
5,CN(C)c1nccc(CNC(=O)NCc2ccco2)n1,-7.993%
6,O=C(CC1CCCO1)Nc1ccc2c(ccn2CCN2CCOCC2)c1 (centres undefined),-5.067%
7,CCOc1ncccc1NC(=O)N1CCCCCC1,3.505%
8,CNC(=O)NC1CC2(CCNCC2)c2ccc(C)cc21 (centres undefined),2.029%
9,O[C@@H]1C[C@@H](c2nc(Cc3ccccc3)no2)N(Cc2ncc[nH]2)C1,0.9239%
10,Cn1cc(CNS(=O)(=O)c2cc(F)ccc2F)cn1,-25.59%
11,Cc1nc(C(F)(F)F)nc(N2CCC3(CC2)CC(C(=O)O)N(C)C3)c1C (centres undefined),-7.708%
12,NC(=O)CN1CCC(c2cccc(Oc3ccccc3)n2)CC1,173%
13,CCc1cc(CN(C)C(=O)C2CC(=O)N(c3cccc(O)c3)C2)on1 (centres undefined),-10.41%
14,Cc1cc(C)c(S(=O)(=O)Nc2c(C)noc2C)cc1C(=O)O,-6.139%
15,COC1COC2(CCN(C(=O)c3cocn3)CC2)C1 (centres undefined),-7.314%
16,OC(CNCCn1cccn1)COc1cccc(C(F)(F)F)c1 (centres undefined),6.446%
17,Cc1oc(-c2ccoc2)nc1CN1CCC[C@H]1CO,2.013%
18,O=C(Nc1ccccc1)N1C(CO)[C@]2(O)CC[C@H]1CC2 (some centres undefined),93.37%
19,Cc1ccc2oc(C(=O)N3CCCC(n4nc(C)cc4C)C3)cc2n1 (centres undefined),-4.167%
20,CC(C)S(=O)(=O)NC(=O)c1cc(-c2cccc(Cl)c2)no1,-50.72%
21,Cc1ccc(CC(=O)N2CCC(c3nnc4n3CCC4)CC2)cc1,-4.36%
22,CCn1cc(S(=O)(=O)NC2CCCC2)cn1,8.847%
23,COCC(=O)N1CCCC1c1cccc(C)c1C (centres undefined),4.955%
24,CC(C)(N)c1cn(C2CCN(C(=O)CCC3CCCCC3)CC2)nn1,-21.08%
25,CN1CCN(C2CCN(Cc3noc(C4CC4)n3)CC2)C1=O,10.17%
26,COc1ccc2c3c1CN(C(=O)N(C)C)CC3=CC(C)(C)CO2,71.28%
27,CCCC1CCCN(C(=O)CNC(=O)c2ccoc2C)CC1 (centres undefined),7.571%
